Assay [1] can be described thus: small molecules captured by biotinylated probe aFSTL3 – biochemical, small-molecule microarray, fluorescence 635/667, stem cell growth factor project, primary screen (AID 1064).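 Note: measures binding of the biotinylated anti-FSTL3 antibody to printed compounds.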 The note with it: higher = more signal.
A short description of assay [2]: binders from COS7 lysate, DM2A8 probe, primary screen, torsin A project, cell lysate, small-molecule microarray, fluorescence 635/667 (AID 1065). The note with it: higher = more signal, COS7 lysate expressing mutant human TOR1A.
Assay [3] in a line: small molecules captured by biotinylated probe aFGF2 – biochemical, small-molecule microarray, fluorescence 635/667, stem cell growth factor project, primary screen (AID 1067).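 Note: measures binding of biotinylated aFGF2 protein to printed compounds on slides; z-score merges feature fluorescence and signal-to-noise across triplicate slides.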 To be noted: higher = more signal.
Assay [4] is described as follows: small molecules captured by biotinylated probe aFGF10 – biochemical, small-molecule microarray, fluorescence 635/667, stem cell growth factor project, primary screen (AID 1071).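 Note: score merges 667 nm spot intensity and signal to noise from triplicate slides.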 The note with it: higher = more signal.
Assay [5] addresses Neurogenic locus notch homolog protein 2 (Homo sapiens) (UniProt Q04721). Kind of assay: small molecules binding Notch2 protein – biochemical, small-molecule microarray, 635 nm fluorescence, stem cell growth factors, primary screen (AID 1073). The note with it: higher = more signal.
The target of assay [6] is Pro-neuregulin-1, membrane-bound isoform (Homo sapiens) (UniProt Q02297). Kind of assay: small molecules binding neuregulin-1 protein – biochemical, small-molecule microarray, fluorescence 635/667, psychiatric disease protein project, primary screen (AID 1075).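 Note: score combines 667 nm spot fluorescence with signal to noise.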 The note with it: NRG1 binding, 635 nm fluorescence, higher = more signal.
Assay [7] relates to Neuregulin-1 EGF-like domain. In words: small molecules binding NRG1 EGF domain – biochemical, small-molecule microarray, 635 nm fluorescence, primary screen (AID 1081).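 Note: binding of the protein to compounds printed on small-molecule microarray slides.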 To be noted: higher = more signal.
The nature of assay [8]: FRG1 expression reporter modulators in myotubes – cell-based, C2C12 myotubes, firefly/Renilla luciferase, luminescence, FRG1 inhibition for FSHD, primary screen (AID 1084). The note with it: FRG1 promoter luciferase, higher = more signal, called active from +8 up or from −8 down.
Assay [9] can be described thus: small molecules captured by biotinylated probe aFST – biochemical, small-molecule microarray, fluorescence 635/667, stem cell growth factor project, primary screen (AID 1086).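 Note: score merges 667 nm fluorescence with signal-to-noise of each printed compound spot.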 To be noted: higher = more signal.
Assay [10] is described as follows: binders of probe aHhip on microarray, primary screen, stem cell growth factor project, biochemical, small-molecule microarray, fluorescence 635/667 (AID 1087).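 Note: score merges spot fluorescence at 667nm with spot signal to noise ratio.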 To be noted: higher = more signal.
In assay [11] the test system is PRMT1 (protein arginine N-methyltransferase 1). In words: small molecules binding arginine methyltransferase PRMT1 – biochemical, small-molecule microarray, 635 nm fluorescence, primary screen (AID 1088).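 Note: binding of Prmt1 protein to compounds spotted on small-molecule microarray slides.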 To be noted: higher = more signal.
Assay [12] in a line: growth effects on S. cerevisiae YJM789 – YJM789 clinical isolate, OD600, 24 h, basal, primary screen (AID 1089).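 Note: growth of clinical yeast isolate S. cerevisiae YJM 789 seeded 1000 cells per well; test concentration not given here.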 To be noted: higher = more signal, called active from +8 up or from −8 down.
The nature of assay [13]: S. pombe growth modifiers, basal conditions – strain 972, OD600, 24 h, no modulator, primary screen (AID 1090).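 Note: basal condition with compound alone and no growth modifier present; test concentration not given here.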 To be noted: S. pombe 972 growth, higher = more signal, called active from +8 up or from −8 down.
Assay [14] can be described thus: budding yeast growth modifiers under rapamycin – strain BY4716, OD600, 96 h, primary screen (AID 1091). Note: test concentration not given here. The note with it: S. cerevisiae BY4716 + rapamycin, higher = more signal, called active from +8 up or from −8 down.
Assay [15] has as its target Torsin-1A-interacting protein 2 (Homo sapiens) (UniProt Q8NFQ8). Kind of assay: small molecules binding lysate-expressed LULL1 – cell lysate, human LULL1 lysate, 635/667 nm fluorescence, primary screen (AID 1092).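 Note: probe is lysate of COS7 cells overexpressing human LULL1; score merges per-feature 667 nm fluorescence with signal-to-noise.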 To be noted: small-molecule microarray, hLULL1 lysate binding, 635 nm fluorescence; higher = more signal.
Assay [16] in a line: optical density change of DRC41 E. coli – strain DRC41, OD650, 24 h, E. coli filamentation project, primary screen (AID 1093).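 Note: MC1000 strain lacking acrAB efflux and sulA so SOS filamentation is blocked; test concentration not given here.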 To be noted: E. coli DRC41 growth, higher = more signal, called active from +8 up or from −8 down.
Assay [17] is described as follows: probe aLefty2 binding to arrayed compounds – biochemical, biotinylated probe, 635/667 nm fluorescence, primary screen (AID 1094).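 Note: score merges spot fluorescence near 667 nm with spot signal-to-noise ratio.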 To be noted: small-molecule microarray, higher = more signal.
Assay [18] concerns Noggin (protein binding on small-molecule microarray). Kind of assay: small molecules binding Noggin protein – biochemical, 635/667 nm fluorescence, primary screen (AID 1095).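 Note: score merges 667 nm feature fluorescence with signal to noise over triplicate slides.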 The note with it: 635 nm fluorescence, higher = more signal.
Assay [19] deals with Neurogenic locus notch homolog protein 3 (Homo sapiens) (UniProt Q9UM47). In words: small molecules binding NOTCH3 protein – biochemical, 635/667 nm fluorescence, primary screen (AID 1096). The note with it: small-molecule microarray, 635 nm fluorescence, higher = more signal.
A short description of assay [20]: probe aEGFR binding to arrayed compounds – biochemical, biotinylated probe, 635/667 nm fluorescence, primary screen (AID 1097).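 Note: probe is a biotinylated anti-EGFR antibody binding compounds printed on slides; score combines fluorescence near 667 nm and signal to noise of each spot.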 To be noted: small-molecule microarray, higher = more signal.

In PubChem BioAssay one finds composite z-score and z-score data, which are given here for 6 molecules.

Active and inactive are the calls of the source.

Chain of Neurogenic locus notch homolog protein 2 (Homo sapiens) (Q04721 whole entry, looked up, canonical isoform): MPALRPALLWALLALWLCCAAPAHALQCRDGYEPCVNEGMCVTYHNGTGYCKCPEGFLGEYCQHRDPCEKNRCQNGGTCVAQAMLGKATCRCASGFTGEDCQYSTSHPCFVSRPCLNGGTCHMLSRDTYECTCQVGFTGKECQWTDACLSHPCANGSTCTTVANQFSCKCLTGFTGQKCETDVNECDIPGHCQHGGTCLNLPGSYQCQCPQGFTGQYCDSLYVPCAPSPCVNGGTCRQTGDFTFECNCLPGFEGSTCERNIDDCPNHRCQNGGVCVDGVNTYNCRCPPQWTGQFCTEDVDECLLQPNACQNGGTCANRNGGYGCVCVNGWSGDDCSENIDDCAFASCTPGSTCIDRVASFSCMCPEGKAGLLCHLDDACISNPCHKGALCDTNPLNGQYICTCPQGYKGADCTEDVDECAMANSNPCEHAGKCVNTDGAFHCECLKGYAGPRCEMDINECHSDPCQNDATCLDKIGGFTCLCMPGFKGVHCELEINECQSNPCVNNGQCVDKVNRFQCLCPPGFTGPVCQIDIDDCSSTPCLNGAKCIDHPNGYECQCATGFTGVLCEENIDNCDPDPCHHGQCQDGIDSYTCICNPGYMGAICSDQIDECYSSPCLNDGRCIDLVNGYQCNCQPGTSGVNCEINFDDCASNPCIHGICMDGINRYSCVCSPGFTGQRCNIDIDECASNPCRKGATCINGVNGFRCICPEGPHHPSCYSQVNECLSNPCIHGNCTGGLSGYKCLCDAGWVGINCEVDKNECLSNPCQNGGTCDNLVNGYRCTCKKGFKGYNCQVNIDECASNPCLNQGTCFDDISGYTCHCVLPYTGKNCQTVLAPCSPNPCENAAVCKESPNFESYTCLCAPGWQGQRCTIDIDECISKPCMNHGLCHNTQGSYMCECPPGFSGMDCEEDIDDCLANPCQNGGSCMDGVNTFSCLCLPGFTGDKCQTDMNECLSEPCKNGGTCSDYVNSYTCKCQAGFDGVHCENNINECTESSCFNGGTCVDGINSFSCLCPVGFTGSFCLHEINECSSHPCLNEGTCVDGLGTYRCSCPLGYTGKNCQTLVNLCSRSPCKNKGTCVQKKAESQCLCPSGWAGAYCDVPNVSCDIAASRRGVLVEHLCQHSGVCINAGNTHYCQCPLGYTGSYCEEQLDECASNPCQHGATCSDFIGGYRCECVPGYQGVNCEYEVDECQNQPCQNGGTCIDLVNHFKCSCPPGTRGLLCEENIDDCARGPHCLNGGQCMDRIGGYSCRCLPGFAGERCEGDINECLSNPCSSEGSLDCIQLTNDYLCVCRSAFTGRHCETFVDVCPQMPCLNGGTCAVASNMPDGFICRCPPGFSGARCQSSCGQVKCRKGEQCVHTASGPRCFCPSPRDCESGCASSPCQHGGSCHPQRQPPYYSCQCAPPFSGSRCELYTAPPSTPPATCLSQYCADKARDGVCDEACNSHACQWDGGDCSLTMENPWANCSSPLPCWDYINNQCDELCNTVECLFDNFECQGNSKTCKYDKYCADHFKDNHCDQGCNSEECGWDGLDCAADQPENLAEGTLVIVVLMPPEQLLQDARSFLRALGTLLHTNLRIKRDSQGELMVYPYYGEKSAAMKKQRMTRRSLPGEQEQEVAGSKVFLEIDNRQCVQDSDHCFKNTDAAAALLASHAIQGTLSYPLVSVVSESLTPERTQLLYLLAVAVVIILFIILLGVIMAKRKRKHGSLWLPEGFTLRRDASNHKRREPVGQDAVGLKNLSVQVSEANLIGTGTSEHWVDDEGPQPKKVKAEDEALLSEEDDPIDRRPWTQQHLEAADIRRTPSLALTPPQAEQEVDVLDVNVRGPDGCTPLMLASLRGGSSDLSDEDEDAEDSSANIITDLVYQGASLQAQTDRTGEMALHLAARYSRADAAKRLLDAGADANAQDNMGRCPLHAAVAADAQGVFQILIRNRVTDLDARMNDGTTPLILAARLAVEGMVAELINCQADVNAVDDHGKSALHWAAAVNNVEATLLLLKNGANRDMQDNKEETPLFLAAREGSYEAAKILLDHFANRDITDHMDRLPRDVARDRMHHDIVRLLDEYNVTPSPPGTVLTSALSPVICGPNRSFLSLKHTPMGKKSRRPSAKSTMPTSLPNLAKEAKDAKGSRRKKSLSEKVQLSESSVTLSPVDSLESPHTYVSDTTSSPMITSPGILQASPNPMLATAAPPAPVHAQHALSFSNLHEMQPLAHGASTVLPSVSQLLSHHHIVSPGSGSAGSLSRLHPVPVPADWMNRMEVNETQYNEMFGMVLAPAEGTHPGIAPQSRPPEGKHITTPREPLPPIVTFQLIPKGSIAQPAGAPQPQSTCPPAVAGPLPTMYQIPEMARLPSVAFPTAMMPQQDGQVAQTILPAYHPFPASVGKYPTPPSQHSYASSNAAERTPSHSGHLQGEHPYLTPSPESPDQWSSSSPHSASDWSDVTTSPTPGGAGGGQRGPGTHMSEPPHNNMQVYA
Chain of Torsin-1A-interacting protein 2 (Homo sapiens) (Q8NFQ8 whole entry, looked up): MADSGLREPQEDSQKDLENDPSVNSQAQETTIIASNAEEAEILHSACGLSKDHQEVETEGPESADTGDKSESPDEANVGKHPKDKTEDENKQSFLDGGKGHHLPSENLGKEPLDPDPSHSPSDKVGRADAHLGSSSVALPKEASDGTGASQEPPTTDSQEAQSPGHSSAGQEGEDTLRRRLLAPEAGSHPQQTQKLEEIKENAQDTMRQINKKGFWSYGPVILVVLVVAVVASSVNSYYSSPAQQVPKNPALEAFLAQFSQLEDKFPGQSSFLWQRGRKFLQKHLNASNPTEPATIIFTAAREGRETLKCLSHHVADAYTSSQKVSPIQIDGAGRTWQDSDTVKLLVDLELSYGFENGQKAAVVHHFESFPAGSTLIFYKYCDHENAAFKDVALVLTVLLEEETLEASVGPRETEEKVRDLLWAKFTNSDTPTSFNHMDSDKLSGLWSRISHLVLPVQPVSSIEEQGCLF
Chain of Pro-neuregulin-1, membrane-bound isoform (Homo sapiens) (Q02297 whole entry, looked up, the tested form may be a part, canonical isoform): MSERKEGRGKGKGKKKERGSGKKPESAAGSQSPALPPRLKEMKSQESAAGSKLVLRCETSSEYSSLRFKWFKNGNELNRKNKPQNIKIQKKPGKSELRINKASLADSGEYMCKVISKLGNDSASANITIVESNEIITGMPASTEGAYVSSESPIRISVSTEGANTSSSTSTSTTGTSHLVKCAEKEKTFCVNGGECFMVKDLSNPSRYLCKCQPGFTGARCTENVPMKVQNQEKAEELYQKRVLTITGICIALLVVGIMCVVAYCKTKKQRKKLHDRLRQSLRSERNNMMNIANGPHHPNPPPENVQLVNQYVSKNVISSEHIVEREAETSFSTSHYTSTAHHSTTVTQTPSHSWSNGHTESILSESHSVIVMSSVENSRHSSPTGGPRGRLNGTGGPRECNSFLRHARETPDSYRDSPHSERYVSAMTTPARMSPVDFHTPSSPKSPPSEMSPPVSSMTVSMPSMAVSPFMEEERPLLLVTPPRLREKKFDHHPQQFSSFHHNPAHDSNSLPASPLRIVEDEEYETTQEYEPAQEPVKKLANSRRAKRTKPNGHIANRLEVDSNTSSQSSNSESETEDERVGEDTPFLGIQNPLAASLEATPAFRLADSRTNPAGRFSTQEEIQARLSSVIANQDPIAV

Turning to `C=CCNC(=O)[C@@H]1[C@H]2C(=O)O[C@H](c3ccccc3)[C@H](c3ccccc3)N2[C@H](c2ccc(OCCO)cc2)[C@@]12C(=O)Nc1ccc(C#CCCO)cc12`, the composite z-score in assay [1] came to 0.604; in assay [2], 0.727; in assay [3] it was 0.162; in assay [4] it was 0.944; in [5] it was 1.05; in assay [6], 0.853. The composite z-score is 1.25 in assay [7]; 0.804 in assay [9]; -0.138 in assay [10]; 1.52 in assay [11]; 3.29 in assay [15]; 0.501 in assay [17]. Also, the composite z-score in assay [18] amounted to 1.36; in assay [19] it was 1.12; in [20] it was 0.692. The z-score in assay [8] is 0.806 (inactive); in [12] it was 0.85 (inactive); in assay [13], 0.975 (inactive); in assay [14], 3.39 (inactive); in assay [16], -0.207 (inactive).

For the molecule `CN1C(=O)C2C=CC(C(O)C3=C[C@H]4C[C@@H](C3)C4(C)C)N(Nc3ccccc3)C2C1=O` (stereo not given in full), the composite z-score in assay [1] is 1.23; in assay [2], 0.329; in assay [3], -0.0454; in assay [4], 0.677; in assay [5], 1.49; in [6], 0.986. For the same molecule, the composite z-score worked out at 1.02 in assay [7]; 1.23 in assay [9]; 0.064 in assay [10]; 0.965 in assay [11]; 2.46 in [15]; 0.161 in assay [17]. Besides, the results for the composite z-score in assay [18], in assay [19] and in [20] were 0.305, 1.14 and -0.0065, respectively. Further, the z-score in assay [8] was 0.175 (inactive); in [12], 0.443 (inactive); in [13] it was 0.192 (inactive); in assay [14] it was 1.31 (inactive); in [16] it was 0.0208 (inactive).

Consider `COCCCNC(=O)C1N=C(c2ccc(OCCCO)cc2)N(c2ccccc2)O1` (stereo not given), for which the composite z-score in assay [1] was -0.39; in assay [2], 0.461; in assay [3], 0.0038; in [4], 0.848; in assay [5], 0.872; in [6], 0.124. The composite z-score is 0.609 in assay [7]; 0.504 in assay [9]; 0.0176 in [10]; 1.39 in assay [11]; 1.94 in [15]; -0.0553 in assay [17]. In addition, the composite z-score in assay [18] was 1.08; in assay [19], 0.911; in [20] it was -0.0549. Besides, the z-score in assay [8] is 3.02 (inactive); in assay [12] it was 0.0302 (inactive); in assay [13], 0.42 (inactive); in [14], -0.779 (inactive); in [16], 0.919 (inactive).

For the molecule `Cc1ccc(S[C@]2(C(=O)NCC(C)C)CC(=O)N(Cc3cc(C(F)(F)F)cc(C(F)(F)F)c3)[C@@H]2c2ccc(CO)cc2I)cc1`, the composite z-score in assay [1] was 1.61; in assay [2], -0.367; in assay [3] it was -0.113; in assay [4] it was -0.637; in assay [5], -1.1; in assay [6], 1.13. In addition, the composite z-score is 0.102 in assay [7]; 0.0584 in [9]; -0.216 in assay [10]; 0.714 in [11]; 0.736 in assay [15]; 0.31 in assay [17]. Besides, the values for the composite z-score in [18], in assay [19] and in assay [20] were -2.5, -0.332 and -0.0824, respectively. In addition, the z-score in [8] was -0.286 (inactive); in [12], -1.79 (inactive); in [13], -1.94 (inactive); in assay [14], 0.651 (inactive); in assay [16], -0.161 (inactive).

As for `O=C(NCc1ccccc1)[C@@H]1c2ccccc2C(=O)N(CC23CC4CC(CC(C4)C2)C3)[C@H]1c1ccc(CO)cc1`, the composite z-score in [1] is -0.906; in [2] it was 0.0469; in assay [3], -0.0494; in assay [4], 0.484; in assay [5], 1.01; in [6], 1.45. Besides, the composite z-score is 1.2 in assay [7]; 0.193 in assay [9]; -0.0994 in assay [10]; 1.55 in [11]; 2.9 in assay [15]; -0.225 in assay [17]. The composite z-score is 1.72 in assay [18], 1.05 in assay [19] and -0.137 in assay [20]. Also, the z-score in assay [8] is -3.34 (inactive); in assay [12], -0.52 (inactive); in assay [13], -0.0538 (inactive); in assay [14], 0.988 (inactive); in [16], -0.668 (inactive).

As to `[N-]=[N+]=NCc1ccccc1[C@@H]1OC(c2ccc(OCCCO)cc2)=N[C@]1(CCS(=O)(=O)c1ccccc1)C(=O)NCc1ccccc1`, the composite z-score was 0.985 in assay [1]; 1.05 in [2]; 0.289 in assay [3]; 0.76 in assay [4]; 1.5 in [5]; 1.74 in [6]. For the same molecule, the composite z-score in [7] came out at 1.32; in assay [9], 1.89; in [10], 0.683; in assay [11], 1.55; in [15], 3.25; in [17], 0.468. In addition, the composite z-score in [18] was determined as 1.81; in [19], 1.09; in assay [20] it was 0.198. The z-score is -2.83 (inactive) in assay [8]; 0.182 (inactive) in [12]; 1.18 (inactive) in assay [13]; 3.49 (inactive) in assay [14]; -0.382 (inactive) in assay [16].
